Assay outcomes as filed in PubChem BioAssay.
Compounds with a hit are over-represented: about 28% of the library has one in this group of screens.
D1 mod – allosteric modulators of human D1 dopamine receptor. AID 641. P21728. actives 5.9% (n = 58,000). HEK293 D1, CRE-luciferase, dopamine EC30 potentiation; actives deviate in either direction. B-score at 10 µM;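 active means luminescence count or its row- and column-corrected plate score outside the 99.7% band of the plate's sample wells, on either side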
CYP2C19 inh – inhibitors of human CYP2C19. actives 21% (n = 96,000). CYP2C19 Supersomes, luciferin-H EGE luminescence, 30 min. inhibition, % at 5 µM. P33261;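 active means CYP2C19 inhibition above a set limit at 5 µM in the primary screen, cut at about 50% in these data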;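 further: plate controls were negative control wells for no effect and 2.5 mM tranylcypromine positive control for full effect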
Target sequence (P33261 whole entry, looked up): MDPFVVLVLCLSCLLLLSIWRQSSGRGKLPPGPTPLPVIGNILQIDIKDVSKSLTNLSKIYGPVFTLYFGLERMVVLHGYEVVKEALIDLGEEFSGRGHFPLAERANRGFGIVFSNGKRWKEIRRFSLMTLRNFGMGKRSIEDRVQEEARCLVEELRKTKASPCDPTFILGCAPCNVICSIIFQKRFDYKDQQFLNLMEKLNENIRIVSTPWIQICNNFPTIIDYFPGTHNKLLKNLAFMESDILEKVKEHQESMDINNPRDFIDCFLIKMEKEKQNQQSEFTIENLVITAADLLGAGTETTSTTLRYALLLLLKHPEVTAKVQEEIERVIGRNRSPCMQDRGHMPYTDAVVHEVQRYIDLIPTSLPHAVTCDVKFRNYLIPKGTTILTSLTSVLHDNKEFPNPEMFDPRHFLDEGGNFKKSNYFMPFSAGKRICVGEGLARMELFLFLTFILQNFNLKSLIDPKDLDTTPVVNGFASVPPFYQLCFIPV
CYP2C19 activ – increases human CYP2C19 enzyme activity; P33261; recombinant CYP2C19, luciferin-H EGE luminescence; hits give high values; 0 = fully inhibited enzyme, 1 = untreated enzyme; activation factor at 5 µM; 96,000 tested, under 10 active;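 active means activation factor of at least 2 at 5 µM in the primary screen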;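 further: 0 = wells with 2.5 mM tranylcypromine and 1 = vehicle-only wells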
CYP2C9 inhib – inhibitors of human CYP2C9; actives 20% (n = 96,000); inhibition, % at 5 µM; CYP2C9 Supersomes, luciferin-H conversion, luminescence; P11712; AID 777;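 active means blocking of liver enzyme CYP2C9 beyond about 50% at 5 µM, limit read from the data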
CYP2C9 activ – activators of human CYP2C9; AID 1024; P11712; activation factor at 5 µM; recombinant CYP2C9, luciferin-H conversion, luminescence; hits give high values; factor 1 = untreated enzyme, 0 = blocked; actives 1.4% (n = 96,000);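 active means activation factor of 2 or more for CYP2C9 at a 5 µM dose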;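 further: 0 = sulfaphenazole-blocked wells and 1 = vehicle-only wells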
DAT uptake mod – changed human dopamine transporter uptake under cocaine IC80; Q01959; AID 449768; B-score at 10 µM; LLC-PK1 hDAT cells, [14C]-dopamine uptake with cocaine IC80; actives deviate in either direction; actives 1.3% (n = 110,000);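 active means Z score or B-score, a plate-position-corrected score, falls beyond the plate's 99.7% confidence bounds, in either direction; inactive means both scores lie inside the 99.7% bounds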;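 further: scored against the spread of the other compound wells on the same plate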
* hit, by the source's call; · = no result shown.

SMILES	D1 mod	CYP2C19 inh	CYP2C19 activ	CYP2C9 inhib	CYP2C9 activ	DAT uptake mod
CC1CCN(c2c(NCc3ccc(C(=O)NCc4cccnc4)cc3)c(=O)c2=O)CC1	·	-2.5	1	16.4	0.8	-0.625
COCCCNC(=O)c1ccc(Cn2c(=O)c3ccccc3n(Cc3cc(C)ccc3C)c2=O)cc1	·	75.0*	0.3	82.3*	0.2	-0.957
O=C1CC(N(C(=O)c2ccco2)c2cccc(Cl)c2)C(=O)N1c1cccc(Cl)c1 (stereo not given)	·	91.4*	0.1	92.0*	0.1	-0.238
Cc1cc2oc(=O)cc(Cn3ccnc3)c2cc1C	0.318	100.4*	0	56.6*	0.4	0.246
O=C(NCC1COc2ccccc2O1)c1cc2ccccc2o1 (stereo not given)	·	·	·	·	·	-0.397
CC(NC(=O)Cn1cc(C(=O)C2CC2)c2ccccc21)c1ccccc1 (stereo not given)	·	59.2*	0.4	30.0	0.7	-0.046
COC(=O)CCC(=O)Nc1cccc(C(=O)Nc2cccc(Cl)c2)c1	·	23.5	0.8	34.6	0.7	0.505
Cc1ccc(Cl)cc1N1CCN(C(=O)CSc2nnc3n2C(C)(C)Cc2ccccc2-3)CC1	·	·	·	·	·	2.03
C#CCOCCOCCOCCNc1nc(N2CCN(C(=O)[C@H](Cc3cc4ccccc4[nH]3)n3cc([C@@H](N)CC(C)C)nn3)CC2)nc(N2CCN(C(=O)[C@H](Cc3cc4ccccc4[nH]3)n3cc([C@@H](N)CC(C)C)nn3)CC2)n1	·	·	·	·	·	0.0654
CCC(=O)Nc1nc(=S)ss1	·	23.3	0.8	98.8*	0	-0.553
CN(NC(N)=O)c1ncc(C(F)(F)F)cc1Cl	·	5.0	0.9	-0.2	1	-0.798
Cc1ccc(S(=O)(=O)N2CCN(C3CC(=O)N(CCc4ccccc4)C3=O)CC2)cc1C (stereo not given)	·	50.4*	0.5	-46.5	1.5	0.0251
COC(=O)c1[nH]c2ccc(F)cc2c1NC(=O)Nc1ccc(OC)cc1	·	11.1	0.9	2.6	1	-0.158
CCCC(=O)Nc1nc(C)c(-c2csc(Nc3ccc(Cl)cc3)n2)s1	·	53.5*	0.5	31.0	0.7	0.974
CCOC(=O)Cn1cnc2sc3c(c2c1=O)CCC3	-0.795	26.3	0.7	7.6	0.9	-0.0809
CCc1cccc(NC(=O)c2ccc(Br)o2)c1	-1.17	69.7*	0.3	17.9	0.8	4.91*
CCOC(=O)C1C(=O)NC(N2CCN(Cc3ccccc3)CC2)=NC1c1ccco1 (stereo not given)	1.37	-9.3	1.1	11.3	0.9	-0.328
CCOC(=O)CSc1nnc(-c2ccccc2NC(=O)c2ccccc2)o1	0.998	-11.8	1.1	12.3	0.9	-0.562
CC(C)CCNC(=O)c1c(CSc2ccc(Cl)cc2)noc1C(=O)NCc1ccccc1	·	·	·	·	·	0.226
COc1ccc(N2CCC(CNC(=O)Nc3ccc(OC)cc3OC)C2)cc1 (stereo not given)	-0.0393	61.7*	0.4	35.8	0.6	·
O=C(NCc1ccc(Cl)cc1)C1CCC(CNc2c(N3CCCCC3)c(=O)c2=O)CC1 (stereo not given)	·	·	·	·	·	0.124
Cc1cccc(NC(=O)c2cc(Cl)nc3ccccc23)c1	·	41.0	0.6	4.7	1	·
CCOC(=O)N1CCN(C(=O)C2CCCN(S(=O)(=O)c3cccnc3)C2)CC1 (stereo not given)	0.143	-5.4	1.1	-2.1	1	-0.79
COc1cccc(OCc2nnc(SCC(=O)NCc3ccco3)n2CCc2ccccc2)c1	·	88.1*	0.1	90.8*	0.1	-0.379
COc1ccc(CN2CCCC2C(=O)Nc2ccc(OC)c(OC)c2)cc1OC (stereo not given)	-0.0104	54.0*	0.5	49.9	0.5	0.362
SMILES	D1 mod	CYP2C19 inh	CYP2C19 activ	CYP2C9 inhib	CYP2C9 activ	DAT uptake mod
O=c1cc(CSc2ccc(S(=O)(=O)N3CCCCC3)cn2)nc2sccn12	-4.52*	65.9*	0.3	79.7*	0.2	0.157
CCOC(=O)c1c(N)sn(-c2ccccc2)c1=S	0.572	16.6	0.8	14.3	0.9	-0.308
CCn1cc(C(=O)NCc2ccc(Cl)cc2)c(=O)c2cc(S(=O)(=O)N3CCOCC3)ccc21	1.43	-16.7	1.2	42.2	0.6	0.591
COc1ccc2nc(C)cc(SCC(=O)N/N=C/c3cccc4ccccc34)c2c1	·	0.9	1	54.4*	0.5	0.771
Cc1ccccc1S(=O)(=O)Cc1ccc(C(=O)N2CCN(c3cccc(C)c3C)CC2)o1	-4.33	49.3	0.5	73.3*	0.3	1.12
CC(C)(C)NC(=O)c1ccc2c(c1)N(CC(=O)N1CCN(c3ccccc3F)CC1)C(=O)C(C)(C)O2	0.281	14.1	0.9	33.1	0.7	-0.253
CSc1nc2n(n1)C(c1ccccn1)C1=C(CC(C)(C)CC1=O)N2 (stereo not given)	·	-1.3	1	-5.6	1.1	-1.03
CCCCN(C)C(=O)c1sc2ncn(CC)c(=O)c2c1C	1.03	-19.6	1.2	-4.4	1	-0.762
COc1ccc(S(=O)(=O)N(CC(=O)N2CCN(c3ccccc3OC)CC2)c2ccccc2)cc1	0.321	84.7*	0.2	86.8*	0.1	0.473
CCCCNC(=O)CCn1c(=O)c2ccccc2n(CC(=O)Nc2ccccc2OCC)c1=O	·	40.1	0.6	75.4*	0.2	-0.57
COc1ccc(NC(=O)C2Cc3ccccc3CN2C(=O)c2ccccc2)cn1 (stereo not given)	-0.283	12.4	0.9	19.3	0.8	2.93*
O=C(Nc1ccc(Br)cc1)c1cccnc1N1CCCCC1	·	37.3	0.6	85.5*	0.1	0.809
CCOC(=O)N1CCN(C(=O)C2CCN(Cc3nc(-c4ccccc4C)oc3C)CC2)CC1	-0.142	27.6	0.7	-2.9	1	·
O=C(Oc1ccc(OC(=O)c2ccncc2)cc1)c1ccncc1	-0.416	·	·	·	·	·
O=C(O)c1ccc(Cn2cc(Cl)cn2)cc1	0.454	14.2	0.9	6.3	0.9	-1.1
Cc1cccc(NC(=O)C2CCCN2C(=O)Oc2ccccc2)c1 (stereo not given)	·	88.3*	0.1	57.0*	0.4	-0.397
O=C(Nc1ccc2nc(-c3ccco3)[nH]c2c1)c1ccco1	0.698	4.7	1	-29.5	1.3	3.02*
C[C@H]1C=C(C(=O)NC2CC2)O[C@@H](OCc2ccc(CO)cc2)C1	·	·	·	·	·	-0.0123
C=CCN=C1SC(CC)C(=O)N1S(=O)(=O)c1ccc(C)cc1 (stereo not given)	·	84.4*	0.2	42.2	0.6	0.816
Clc1cccc(Cl)c1C1=NOC(c2nnc(-c3ccccc3)o2)C1 (stereo not given)	·	·	·	·	·	-0.127
O=C(OCCN(CCOC(=O)c1ccncc1)S(=O)(=O)c1cccs1)c1ccncc1	0.426	99.1*	0	99.9*	0	0.497
CCn1c(C(=O)NC(C)c2ccc3c(c2)OCCO3)cc2sccc21 (stereo not given)	-0.38	9.5	0.9	32.9	0.7	1.9
FC(F)(F)c1ccc(-n2ccnc2)nc1	0.0312	51.6*	0.5	37.7	0.6	-1.74
CC(C)CNC(=O)C1CCN(c2ccc(S(=O)(=O)N3CCOCC3)cc2Cl)CC1	0.611	39.8	0.6	55.7*	0.4	-0.21
Cc1cc(C)n(-c2nncc(-c3ccccc3)n2)n1	-0.0181	37.7	0.6	12.1	0.9	0.938
CCCCOC(=O)Nc1ccc(N2CCCCC2)cc1	-1.86	69.8*	0.3	52.4*	0.5	0.0339
